PubChem BioAssay AID1508600 (Functional Genomics Laboratory (NCATS/FGL), 2020)
About 3,700 (7%) of roughly 53,000 sequences were called active.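 The calls were made as follows: active = gene knockdowns whose robust z-score for IL-1 alpha signal is at least 2 or at most -2, so actives lie on both sides; inactive = the rest.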 Shown is part of a subset that was picked to be rich in actives.

Assay: Components of the Cytosolic LPS Sensing Pathway: Gene Identification via Genome-wide siRNA Screen;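 also: robust z of the log signal after scaling to non-targeting control siRNA wells of the plate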
Details: RAW264.7 macrophages, IL-1a HTRF, actives lie on both sides, screened at 100 nM (by protocol), cells primed 5 h with Pam3CSK4 first
How it was run: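 Cells (RAW264.7, 1×10^4 per well) were transfected with siRNA at 100 nM and cultured 48h at 37 degrees C. Pam3CSK4 was added for 5 hours; LipidA transfection followed for 24 hour. IL-1a was then measured by HTRF.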

z-score, active:
CCUAAGGAAGAUAAACCGGTT against Sh2d7 -2.43, GGAUGUGCUGACCUUACAGTT against Gaa 2.35, GGUGGUCACCAAGAAGUUUTT against Prps2 2.52, GCACUGGACUUAGGAUGGUTT against Ankrd22 2.2, GCAAUGUGUAUCAGCCGACTT against Gprc5b 3.38, CCACACCAUAACAACAUUCTT against Olfr800 -2.05, GGAAGAUGGCAAUAAUAACTT against Borcs7 -2.26, GCUUUGUUGGGAGUGAAAUTT against Olfr728 -2.11, CGAACUGGUAGAAGUUAUUTT against Csgalnact2 2.07, GGUUGUCAAGAAAUUACCCTT against Marchf10 2.14, GCCGAGCAGAUGUACAGAATT against Zfp39 2.93, UGGGCCUUGUAGGCUUCAUTT against Rell2 2.3, GGUGCCAAUCCUUUGGACATT against 4930590J08Rik 3, GGACAAAUUUGCAUAGAUUTT against Rab10os 2.93, GGCUCAAAGCCAAUCUGAATT against Recql4 2.06, GGUUCUUGGUGAUGAUGAGTT against Pds5a -2.6, CCAUCAGUAUUCACAACAATT against Usp42 -3.12, GGCCAAAGAAGAAAGUGACTT against Opn3 -2.72, CGGUUGAUGGAAAAAUACATT against Ppef2 2.43, GGUGAUGUCAAGAGUUUUCTT against Hacd2 3.56, GCAGUUGAGUCCACCUCAATT against Ccdc187 2.18, GGUGCCGCACACAAACAAUTT against Hipk2 -2.02

z-score, inactive:
GGAGACAGAAUCAUAGUUATT against Sh3yl1 0.0505, GGCCAAGCAUGUUUUGUCATT against Cep72 -0.639, CCAAAUUCCUAUCAAGUUUTT against Ints2 1.98, GGUGAAAGACACUUGAAUUTT against Cdk2 0.625, GGCUUACCUGGUCUACUCCTT against Wnt8b -0.95, GGUGCCGAACGUGUAAUUATT against Rarb 0.936, GGACCGCUUCAACAGUAUGTT against Tcfl5 -0.525, GGCACGAUACUUAUUUGAATT against Nudt13 -1.43, CCAUUGUGAUCAAGAUAAATT against Cggbp1 -0.35, GGGAUGGAAACCCUGGAUCTT against Col3a1 0.438, GCUGUCGACUUUAAAAGGUTT against Pcdhga7 -0.356, GCCUGAGAUCGUGAACACUTT against Ccdc159 -0.0179, GGAGUUUACAGAAAUUAUCTT against Pecam1 0.214, GACCACCAGAAAGUUUCACTT against Lfng 0.339, GGUGGACUUCAUGUAGAUUTT against Eif3m -1.07, GGGAGUUAUAUUAGUCUAUTT against Rab18 0.436, GCUUAUGAGAUGAGUGAAUTT against Ccdc43 -0.209, GCAUGUGAUUACCUUUGUATT against Btbd10 0.633, GGAUACCCUGGAGUUUAUATT against Prss42 0.941, CCAGAUGCAGUCACAAGUCTT against Klf4 0.843, GGGAGUUCUCUAAAUGCUUTT against Olfr482 1.52, GCAUUACUUGAGCAAAACATT against Zfp654 -0.854, GGAAGAAAUGGAAUUGAAGTT against Pcdhga6 0.649, CGAGCAUGCUGAAAAGACCTT against Steap1 -0.826, GGAGAAGAUUCCAGAAGCCTT against Tcf15 -1.42, GCCAUCUCUAUGUUGUUGATT against Smtnl2 -0.108, CCAUCCUAGCUGUGGUAAGTT against Olfr554 1.32, GGACCAUUAAACUAAAUGGTT against Tpte -0.592, CCUGAUCCUCAGUUUGGUGTT against Prl 0.129, GUGCCUCUCAUCACUAUCUTT against Olfr571 0.501, GGCCAGCAAUAAAACUGUCTT against Max -0.326, CGACGUAUCCGUUCUAUAATT against Eif2s1 -1.05, CCAUUUGAUCAAGCUUUAGTT against Spock3 0.0957, GGAAAUGAAGAGUGUUGAATT against Slc7a3 -0.4, GGCAAUGAGUCUGACCUCUTT against Capg -1.39, CGCAACAGCUAGGAUUUUUTT against Me1 0.193, CCUCCAGAGUAUUGUCUAGTT against Ppfia3 1.26, CCUAGUCUAGCUGACUUGCTT against Eppin 1.41, CCUUAAACAGCUUUUCAGATT against Dync2h1 0.472, GCAAGACGCACUGUUACUGTT against Fam214a 0.196, GGUACAGAACAUGUUCUAATT against Klf4 1.18, GGGAAUGGCUUGAUUCUGUTT against Olfr609 0.514, CCAGAUCCUAAAGUCUUUATT against Trpd52l3 0.677, CGCAGCCUUUACCUCCGAATT against Plekha8 -1.12, CGACAUUGAUAUCGUGCGCTT against Gadd45g -0.827, GCCAACGCAGCAAAAGCUCTT against Rsrp1 0.0495, GGUGGACAUUCCUAAGAUUTT against Ago1 -0.97, GGGAUGAUUCAAUGGAUAATT against Tbx22 0.789, GCUGAAGGAUCCCAUUAGATT against Cbx2 -1.68, GGUUUUUGGGAAUUGGCUUTT against Sfxn5 -0.0222, GGGUUUAGAAAGAUGAAUGTT against Tbcel -0.189, GGAACAUAUACUGGACAGATT against Zfp825 0.436, CCCAUAAGGGUGAAAUUCGTT against Tax1bp1 0.444, CGAGAAUAUUCGCCCAACCTT against Erbb3 0.682, GGGUGCUGUCAACAUAUGATT against Gabrq 0.67, GGUUCCUACACGAAAGGAUTT against Eif2b4 0.14, CGACUGAUAGAUGAGUAAATT against C130026L21Rik 0.424, GCUAUAGAUUCCUCUGCCATT against Olfr1098 -0.525, CUUAGACCCAAUUCAAUUCTT against Zfp667 -0.0845, GGCAGACAUCACAAUGGCUTT against Hemgn -0.201, GGGCUGUGAUCAAACAUGGTT against Ano9 -1.38, GGGCUUGAUUGUGAAAGAATT against Tlr12 -1.82, CCAACCACAGGAUCAGAUGTT against Prrg4 0.556, GCUCAUCCAUUACGAGUUGTT against Dusp18 0.878, GGGAGAGCUGGCUAAAUGATT against Sptbn4 -0.956, GCCCGAAUACAGGAAGAUCTT against Hspg2 1.42, CCGUUGACCUGAAAAGGAATT against Clic4 -0.0288, AGGAAAGAAAAUAUGCUGATT against Cox17 1.12, GGCAAAGAGAUUGACAUUGTT against Kif2c -0.991, CCCUAUGCAAUAUAUAGACTT against Tmsb15l 0.174, GGAGCUUCGGGAGAUGAUUTT against Fdxr 0.357, CGACUUCGCCUUAUGAGAUTT against Tst -1.19, GGUCUUCAAGAACUGUAGCTT against Bcl11b 1.09, GCCAGAAGUGAAAAUCGAATT against Fkbp14 0.509, GGGACUCAACCUAUAUCUUTT against Gnpat 0.118, GGCUAAUGCUCCUUCAUGUTT against Myo18a -0.439, GGCUGAGAAAACCAAAGGGTT against Cfdp1 1.9, GCGGAACUGACUUUCCUGATT against Rhot2 0.443, GGUCAUGUCCAUCCCAAAGTT against Ficd 1.15, GGAGUUUCACCAGAAGGCUTT against Ttc24 1.63, GGAUUUUCAUCGUGCUUUGTT against Necab3 1.23, GCUUUCAGCUAUUGGACCCTT against Kl 0.0919, GGACUACCUGUGUAUGCUCTT against Dcaf12l1 1.3, GGCAAAAUUUGUGUGCAAATT against Mrc1 1.02, GGAUGCAGCUAACAAUUACTT against Tuba8 1.05, GGCAACAACAUACCUAAUATT against Rmdn1 -0.756, GCGAUAUGAAUAUCAUCUUTT against Fbxo22 -0.0727
